Records with an inconclusive call do not appear. Where a call stands in place of a potency, no number is given. Unmarked numbers belong to inactive results. The source made the active and inactive calls. The call rests on the fitted dose curve; in most records, active means well fitted inhibition curve with a large enough effect; inconclusive means small, poorly fitted or top-dose-only effect; inactive means no such curve, though single readings can be large or run the other way.
Test: Primary qHTS for inhibitors of nuclear receptor binding SET domain protein 2 (NSD2) in an RCH-ACV wild type WT cells (2C) (AID 1645877); further: nearly all actives have a fitted effect of over 70% in size
Details: RCH-ACV (leukaemia line) NSD2 WT (2C) viability, CellTiter-Glo, 72 h; series mostly up to 44.9 µM

| Compound | Potency | activity change, negative = cell killing |
| --- | --- | --- |
| CC(=O)c1c(O)cc2c(c1C)C(=O)CC(O)C2 (stereo unspecified) | inactive |  |
| CC1[C@@H](O)[C@@H](O)C2[C@]3(C)C(C[C@H]4OC(=O)[C@H](O)[C@]1(O)[C@@]24C)C(C)(O)C[C@H](O)[C@H]3O (stereo partly specified) | inactive |  |
| CC1CCC2C(C)(C)C(O)CCC2(C)C12Cc1c(O)cc3c(c1O2)C(N)=NC3 (stereo unspecified) | inactive |  |
| C=C1CCC2C(C)(CO[C@@H]3O[C@H](CO)[C@@H](O)[C@H](O)[C@H]3O)C(O)CCC2(C)C1C(=O)CC1=CCOC1=O (stereo partly specified) | inactive |  |
| Cc1ncc([N+](=O)[O-])n1CC(O)CN1CCOCC1 (stereo unspecified) | inactive |  |
| CC1(C)CC2C(C1)C1(C)CCC13OC3(CO)C2O (stereo unspecified) | inactive |  |
| C[C@]12CCC(=O)C=C1[C@@H](O)C[C@@H]1[C@@H]2[C@@H](O)C[C@@]2(C)[C@H]1CC[C@]2(O)C(=O)CO | inactive |  |
| C[C@@H]1CC[C@]2(C(=O)O)CC[C@]3(C(=O)O)C(=CCC4[C@@]5(C)CC[C@H](O[C@@H]6O[C@@H](C)[C@H](O[C@@H]7O[C@H](CO)[C@@H](O)[C@H](O)[C@H]7O)[C@@H](O)[C@H]6O)C(C)(C)C5CC[C@]43C)C2[C@H]1C (stereo partly specified) | inactive |  |
| CC1(C)O[C@]23C[C@H]1C[C@H](OC(=O)c1ccoc1)[C@]2(C)[C@@H](OC(=O)c1ccoc1)CCC3(C)O (stereo partly specified) | inactive |  |
| CC1CCC2(C(=O)OC3OC(COC4OC(CO)C(O)C(O)C4O)C(O)C(O)C3O)CCC3(C)C(=CCC4C5(C)CCC(O)C(C)(C(=O)O)C5CCC43C)C2C1(C)O (stereo unspecified) |  | 2.11% [at 9.23 µM] |
| CC1OC(OC2C(CO)OC(OCC3OC(OC(=O)C45CCC(C)(C)CC4C4=CCC6C7(C)CCC(OC8OC(C(=O)O)C(O)C(OC9OC(CO)C(O)C(O)C9O)C8O)C(C)(C)C7CCC6(C)C4(C)CC5)C(O)C(O)C3O)C(O)C2O)C(O)C(O)C1O (stereo unspecified) |  | -4.23% [at 9.23 µM] |

Reference: PubChem BioAssay (NCATS)
